The text below walks through data of PubChem BioAssay (NCI).

Holding throughout (test): NCI-60 one-dose screen, 48 h (100 = growth as untreated, 0 = no growth, -100 = all killed)
Common to all, as to settings: 10 µM unless noted

Assay [1] has as its system NCI-H23 lung.
The test system of assay [2] is NCI-H226 lung.
In assay [3] the test system is NCI-H322M lung.
Assay [4] relates to HOP-62 NSCLC.
For assay [5], the system named is NCI-H460 lung.
The test system of assay [6] is HOP-92 NSCLC.
The test system of assay [7] is NCI-H522 lung.
In assay [8] the test system is A549/ATCC NSCLC.
Assay [9] deals with 786-0 renal.
Assay [10] concerns COLO 205 colon.

About 83,000 compounds went through this panel and 20% of them were active in at least one assay; those are over-represented in the sample as a whole.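 Testing used 96-well plates and a 48-hour single-concentration exposure. Example: -40 means 40% of the starting cells died.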 A number with no mark means an inactive call. The source made the active and inactive calls. How the source made its calls: active means growth percent below 10; inactive means the rest.

In the case of `OCc1cnccc1NCCCOc1ccccc1`, the growth in assay [1] was 97.7%; in [2], 92.9%; in [3], 100%; in [4] it was 99.9%; in assay [5], 106%; in assay [6] it was 90.5%. Further, the growth in [7] was 100%; in assay [8], 93.2%; in assay [9] it was 101%; in [10] it was 123%.
Regarding `C=C1C(=O)O[C@H]2[C@H]1CC/C(COC(=O)NCc1c[nH]c3ccc(Cl)cc13)=C\CC[C@@]1(C)O[C@@H]21`, the growth in assay [1] was 34.8%; in [2] it was 6.61% (active); in [3] it was 76.2%; in [4], 60.5%; in assay [5] it was 18%; in assay [6] it was -35.7% (active). Further, the growth in assay [7] was -90.4% (active); in assay [8], 55.8%; in [9], -61.8% (active); in assay [10], -59.3% (active).
As to `COc1cc(/C=C\C(=O)O)ccc1OCc1ccccc1`, the growth in assay [1] was 100%; in assay [2] it was 80.2%; in [3], 117%; in assay [4], 99%; in assay [5] it was 105%; in assay [6], 86.1%. The growth in [7] is 83.6%; in assay [8] it was 82.3%; in [9], 109%; in assay [10] it was 108%.
For `CCCCCCNC(=O)Oc1ccc(/C(=C(\C)c2ccccc2)c2ccc(OCCCN(C)C)cc2)cc1`, the growth in assay [1] was 82.8%; in [2], 104%; in assay [3] it was 75.2%; in assay [4], 98.3%; in [5] it was 39.1%; in assay [6], 83.7%. In addition, the growth in assay [7] is 88.9%; in [8], 72.7%; in [9], 71%; in [10], 58.1%.
On to `O=C(O)c1ccc2c(c1)C(=O)N(Cc1ccccc1)C2=O`, for which the growth was 98.5% in assay [1]; 92.7% in assay [2]; 96% in [3]; 95.8% in assay [4]; 102% in assay [5]; 86.2% in assay [6]. The growth in [7] is 91.4%; in assay [8] it was 101%; in assay [9] it was 95.5%; in assay [10], 107%.
On to `CCN(CC)CCn1c(=O)c2cc(OC)c(OC)cc2c2ccc3cc4c(cc3c21)OCO4`, for which the growth was 19.5% in assay [1]; 1.83% (active) in [2]; 41% in assay [3]; 21.9% in assay [4]; 6.21% (active) in assay [5]; 52.6% in [6]. Besides, the growth in [7] is 34.9%; in [8] it was 39.4%; in [9] it was 11.4%; in [10], 30.2%.
`CCSCC1CC(O)(c2ccccc2)CC(c2ccc(F)cc2)O1` (stereo not given): the growth in assay [1] is 26.6%; in assay [2], 24.6%; in assay [3], 45.4%; in [4] it was 26.2%; in [5] it was -30.9% (active); in assay [6], -9.6% (active). Further, the growth in assay [7] was 53.9%; in [8], 20.7%; in assay [9], -23.7% (active); in assay [10], -94.8% (active).
For the compound `O=S(=O)(NCCNc1nccc(-c2c(-c3cccc(F)c3)nc3sccn23)n1)c1ccc(Br)cc1`, the growth in [1] is 72.6%; in [2], 41.2%; in [3], 61%; in [4], 83.3%; in assay [5] it was 27.8%; in [6] it was 76.7%. The growth is 62.6% in assay [7], 34.1% in assay [8], 50.6% in assay [9] and 36.4% in assay [10].
Take `C#CCNC(=O)[C@H](Cc1ccccc1)NC(=O)[C@]12CC[C@@H](C(=C)C)[C@@H]1[C@H]1CC[C@@H]3[C@@]4(C)CCC(=O)C(C)(C)[C@@H]4CC[C@@]3(C)[C@]1(C)CC2`: the growth in [1] was 70.6%; in [2], 68.7%; in [3], 69.9%; in assay [4] it was 77.1%; in assay [5], 66.7%; in assay [6], 66%. Also, the growth in assay [7] was 52.6%; in [8] it was 53.9%; in assay [9], 76%; in [10] it was 78.7%.
As for `C/C(=N\NC(=O)CSc1nc2ccccc2c(=O)n1CCc1ccc(S(N)(=O)=O)cc1)c1ccccn1`, the growth is 50.4% in [1]; 43.4% in [2]; 25.9% in [3]; 25.2% in assay [4]; 12.1% in assay [5]; 67.5% in [6]. Also, the growth in assay [7] is 18.9%; in assay [8] it was 21.1%; in [9], 34.8%; in assay [10], 8.47% (active).
Consider `COc1cc2c(c(O)c1Cl)C(=O)c1c(O)cc(C[C@H](C)O)cc1[C@H]2[C@H]1c2cc(C[C@H](C)O)cc(O)c2C(=O)c2c1cc(OC)c(Cl)c2O`, for which the growth in assay [1] was 9.36% (active); in assay [2] it was 19%; in [3], 17.7%; in [4], 12.4%; in assay [5] it was -0.266% (active); in [6] it was -24.2% (active). The growth was 5.59% (active) in assay [7], 12.5% in assay [8], 14.3% in assay [9] and -72.5% (active) in assay [10].
Take `C[C@H]1[C@H]2[C@H]3CC[C@@H]4[C@@]5(C)CC[C@H](O)C(C)(C)[C@@H]5CC[C@@]4(C)[C@]3(C)CC[C@]23CO[C@]1(C)[C@@H](C(=O)/C=C\c1ccco1)C3`: the growth in assay [1] is 98.5%; in [2], 99.7%; in assay [3], 88.3%; in assay [4], 104%; in [5], 109%; in [6] it was 65.4%. Moreover, the growth is 87.8% in [7], 104% in [8], 104% in assay [9] and -2.3% (active) in assay [10].
Take `Cc1cc2cc3ccc(N(C)C)cc3nc2cc1N`: the growth in assay [1] is -25.6% (active); in assay [2], -28.4% (active); in assay [3], -5.9% (active); in [4], -39.1% (active); in assay [5], -70.9% (active); in [6], -4.62% (active). Further, the growth is -49.9% (active) in assay [7], -18.7% (active) in [8], 8.26% (active) in [9] and -67.7% (active) in [10].
